Measurements published in PubChem BioAssay (NCI).
The panel holds about 83,000 compounds, 20% with a hit somewhere; the sample as a whole holds those more often.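 96-well plates, one dose, 48 hours. Percent growth reported; active if below 10.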 Calls of active or inactive are those of the source.

test system: PC-3 prostate; test: NCI-60 one-dose screen, 48 h (100 = growth as untreated, 0 = no growth, -100 = all killed); details: 10 µM

Row | Structure (SMILES) | growth
1 | CCCCCCCCCCCC(=O)NCCCN(C)C | 75.5% (inactive)
2 | Nc1ccc(C2=CC(c3ccc(Cl)cc3)N3C=CSC3=N2)cc1 (stereo unspecified) | -28.1% (active)
3 | CC(=O)n1nc(C(=O)OC(C)(C)C)c2cc(F)c(F)cc21 | 97.7% (inactive)
4 | COC(=O)c1c(C)nc(Nc2nc3ccccc3s2)nc1-c1ccc(Cl)cc1Cl | 91.3% (inactive)
5 | O=C(O)CCCCSCCCCC(=O)O | 96.8% (inactive)
6 | COc1cc(-c2nc3ccc(C)cc3[nH]2)ccc1OCC(=O)N=Nc1c(O)[nH]c2ccccc12 | -63.8% (active)
7 | CC1=CSC2=NC(c3ccc(Cl)c(Cl)c3)=CC(c3ccc(Cl)cc3)N12 (stereo unspecified) | 45.4% (inactive)
8 | COc1ccc(Nc2ccnc(N3CCN(c4ccnc5cc(Cl)ccc45)CC3)n2)cc1 | 0.553% (active)
9 | Cn1cnc([N+](=O)[O-])c1/C=C1\Oc2ccc(Cl)cc2C1=O | 79.3% (inactive)
10 | CCOC(=O)Cn1nnc(-c2ccc(OCc3ccccc3F)cc2)n1 | 89% (inactive)
11 | COc1ccc(/C(CS(=O)(=O)c2ccccc2)=N\O)cc1 | 104% (inactive)
12 | COc1ccc(S(=O)(=O)Nc2cc(/C=C\c3cc(OC)c(OC)c(OC)c3)ccc2OC)cc1 | -2.4% (active)
13 | COc1ccc2nc(C)cc(Nc3ccc(Cl)cc3)c2c1 | 100% (inactive)
14 | COc1cc(-c2nc3ccc(C)cc3[nH]2)ccc1OCc1nnc(-c2ccc(CC(C)C)cc2)o1 | 88.1% (inactive)
15 | Cc1noc(C)c1-c1ccc2nc(NC(=O)[C@H]3CCN(C#N)C3)cn2c1 | 91.7% (inactive)
16 | COc1ccc(COC(=O)CC(C)C)cc1 | 94.4% (inactive)
